Experimental data as given in PubChem BioAssay AID1159580 (chemical genetic matrix, 2015).
Several values for one entry are separate records, joined by “and”; a condition that tells them apart may be missing. Equal values may be shown once. Hit rate of the full screen: of about 5,500 compounds, about 2,000 (36%) were called active. Roughly 18% stayed inconclusive and do not appear here. No stated cut-off is given here; in the data, active means normalized growth mostly below about 0.91 (no sharp cut-off); inconclusive means no clear call, values can overlap the other calls; inactive means mostly above about 0.92. The list shows a part of the results.

Test: chemical genetic growth profiling, strain panel (AID 1159580);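 further: tested at 20 µM; growth read once vehicle control cultures reached saturation at 30 °C; 1 = growth at the plate median or of vehicle wells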
Details: S. cerevisiae deletion strains, growth OD

Measured: normalized growth

Cc1cccc(N(C)C(=S)Oc2ccc3ccccc3c2)c1
active: locus YDR137W, strain rgp1, stronger effect = lower value 1.33 [resistant]
inactive: locus YAL013W, strain DEP1, stronger effect = lower value 0.968 | locus YAL021C, strain ccr4, stronger effect = lower value 0.952 | locus YAL026C, strain drs2, stronger effect = lower value 0.995 | locus YAL030W, strain snc1, stronger effect = lower value 0.996 | locus YBL061C, strain skt5, stronger effect = lower value 0.994 | locus YBR009C, strain hhf1, stronger effect = lower value 1.02 | locus YBR021W, strain FUR4, stronger effect = lower value 0.964 | locus YBR023C, strain chs3, stronger effect = lower value 0.981 | locus YBR171W, strain sec66, stronger effect = lower value 0.985 | locus YBR229C, strain ROT2, stronger effect = lower value 0.943 | locus YBR231C, strain swc5, stronger effect = lower value 0.973 | locus YBR279W, strain paf1, stronger effect = lower value 1.01 | locus YCL011C, strain gbp2, stronger effect = lower value 1 | locus YCL016C, strain dcc1, stronger effect = lower value 0.986 | locus YCL029C, strain bik1, stronger effect = lower value 0.967 | locus YCL069W, strain vba3, stronger effect = lower value 0.989 | locus YCR088W, strain abp1, stronger effect = lower value 0.995 | locus YDL005C, strain med2, stronger effect = lower value 0.998 | locus YDL035C, strain GPR1, stronger effect = lower value 0.979 | locus YDL040C, strain nat1, stronger effect = lower value 1.01 | locus YDL074C, strain BRE1, stronger effect = lower value 0.948 | locus YDL101C, strain DUN1, stronger effect = lower value 0.979 | locus YDL134C, strain PPH21, stronger effect = lower value 0.992 | locus YDL185W, strain tfp1, stronger effect = lower value 0.915 | locus YDL192W, strain arf1, stronger effect = lower value 0.976 | locus YDR001C, strain nth1, stronger effect = lower value 0.99 | locus YDR069C, strain doa4, stronger effect = lower value 0.985 | locus YDR101C, strain arx1, stronger effect = lower value 0.978 | locus YDR150W, strain NUM1, stronger effect = lower value 0.971 | locus YDR159W, strain sac3, stronger effect = lower value 0.935 | locus YDR162C, strain NBP2, stronger effect = lower value 1.01 | locus YDR195W, strain ref2 0.967 | locus YDR297W, strain sur2, stronger effect = lower value 0.984 | locus YDR318W, strain mcm21, stronger effect = lower value 0.982 | locus YDR334W, strain swr1, stronger effect = lower value 1.04 | locus YDR335W, strain msn5, stronger effect = lower value 1.01 | locus YDR388W, stronger effect = lower value 0.99 | locus YDR392W, strain spt3, stronger effect = lower value 0.894 | locus YDR502C, strain sam2, stronger effect = lower value 0.983 | locus YEL003W, strain gim4, stronger effect = lower value 1 | locus YEL037C, strain rad23, stronger effect = lower value 0.99 | locus YEL061C, strain CIN8 (second series), stronger effect = lower value 0.989 | locus YEL061C, strain CIN8, stronger effect = lower value 0.987 | locus YER015W, strain faa2, stronger effect = lower value 0.991 | locus YER016W, strain bim1, stronger effect = lower value 0.993 | locus YER110C, stronger effect = lower value 0.983 | locus YER111C, strain swi4, stronger effect = lower value 1.01 | locus YER155C, strain BEM2 (second series), stronger effect = lower value 1.02 | locus YER155C, strain BEM2, stronger effect = lower value 0.979 | locus YER167W, strain BCK2, stronger effect = lower value 0.976 | locus YFR010W, strain ubp6, stronger effect = lower value 1.01 | locus YGL078C, strain dbp3, stronger effect = lower value 0.98 | locus YGL086W, strain mad1, stronger effect = lower value 0.962 | locus YGL167C, strain pmr1, stronger effect = lower value 0.984 | locus YGL173C, strain kem1, stronger effect = lower value 0.985 | locus YGL227W, strain vid30, stronger effect = lower value 1.02 | locus YGL240W, strain doc1, stronger effect = lower value 0.951 | locus YGL248W, strain PDE1, stronger effect = lower value 0.974 | locus YGL253W, strain hxk2, stronger effect = lower value 0.986 | locus YGR078C, strain PAC10, stronger effect = lower value 0.979 | locus YGR135W, strain pre9, stronger effect = lower value 0.997 | locus YGR252W, strain gcn5, stronger effect = lower value 1.02 | locus YHR013C, strain ard1, stronger effect = lower value 1 | locus YHR027C, strain rpn1, stronger effect = lower value 0.989 | locus YHR030C, strain SLT2, stronger effect = lower value 0.986 and 0.935 | locus YHR079C, strain IRE1 (second series), stronger effect = lower value 0.984 | locus YHR079C, strain IRE1, stronger effect = lower value 0.941 | locus YHR094C, strain hxt1, stronger effect = lower value 0.981 | locus YHR129C, strain ARP1, stronger effect = lower value 0.969 | locus YHR142W, strain chs7, stronger effect = lower value 1 | locus YHR200W, strain rpn10, stronger effect = lower value 0.961 | locus YIL066C, strain RNR3, stronger effect = lower value 0.958 | locus YIL073C, strain SPO22, stronger effect = lower value 0.964 | locus YIL125W, strain kgd1, stronger effect = lower value 0.981 | locus YIR030C, strain dcg1, stronger effect = lower value 0.966 | locus YJL092W, strain hpr5, stronger effect = lower value 0.99 | locus YJL095W, strain BCK1 (second series), stronger effect = lower value 0.993 | locus YJL095W, strain BCK1, stronger effect = lower value 0.993 and 0.928 | locus YJL115W, strain asf1, stronger effect = lower value 1 | locus YJL129C, strain trk1, stronger effect = lower value 0.922 | locus YJL134W, strain LCB3, stronger effect = lower value 0.989 | locus YJL154C, strain vps35, stronger effect = lower value 0.998 | locus YJL164C, strain tpk1, stronger effect = lower value 0.997 | locus YJL166W, strain qcr8, stronger effect = lower value 0.99 | locus YJL168C, strain set2, stronger effect = lower value 0.984 | locus YJL187C, strain SWE1 (second series), stronger effect = lower value 0.974 | locus YJR043C, strain POL32, stronger effect = lower value 0.997 | locus YJR066W, strain TOR1, stronger effect = lower value 0.878
